Data on 18 molecules can be found in PubChem BioAssay (NCATS).

Inconclusive results are not listed. Unmarked numbers belong to inactive results. Calls of active or inactive are those of the source. Calls follow the shape of the dose curve; as a rule, active = well fitted cell-killing curve with a large enough effect; inconclusive = small, poorly fitted or top-dose-only effect, or effect the other way; inactive = no such curve, though single readings can be large or run the other way.
Potency is read from the fitted curve at half-maximal effect.

This assay in a line: Quantitative High-Throughput drug screen in 47 multiple myeloma cell lines against the NCATS MIPE library collection: EJM_DSMZ cell viability assay (AID 1918926; also: nearly all actives have a fitted effect of over 30% in size). Particulars: EJM myeloma cell viability, CellTiter-Glo ATP, 48 h; series mostly up to 45.8 µM; viability, % of control: at the top concentration. Put shortly:
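We plated 500 myeloma cells per well, pinned in MIPE 4.0 compounds, and incubated for 48 hours at 37C. ATP was then quantified with CellTiter-Glo, with DMSO and media-only wells defining 100% and 0%.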
On to `CN(C)CCOC(c1ccccc1)c1ccccc1`, for which the “viability, % of control” value is 116%.

Regarding `CN1C2CCC1CC(OC(=O)C(CO)c1ccccc1)C2` (stereo not drawn), the “viability, % of control” value was 90.2%.

As for `CCN1CCCC1CNC(=O)c1cc(S(=O)(=O)CC)c(N)cc1OC` (stereo not drawn), the “viability, % of control” value was 97.2%.

For the molecule `O=C(Nc1ccc([N+](=O)[O-])cc1Cl)c1cc(Cl)ccc1O`, the Potency was 1.87 µM (active).

Take `CC[C@@]1(O)C(=O)OCc2c1cc1n(c2=O)Cc2cc3c(CN(C)C)c(O)ccc3nc2-1`: the Potency is 0.935 µM (active).

Take `CS(=O)(=O)Nc1ccc([N+](=O)[O-])cc1Oc1ccccc1`: the “viability, % of control” value was 86.5%.

As for `Cc1cc(C(C)(C)C)c(O)c(C)c1CC1=NCCN1`, the “viability, % of control” value was 94.2%.

For `CS(=O)(=O)CCNCc1ccc(-c2ccc3ncnc(Nc4ccc(OCc5cccc(F)c5)c(Cl)c4)c3c2)o1`, the Potency was 0.0235 µM (active).

Take `CC(=O)OCC(CCn1cnc2cnc(N)nc21)COC(C)=O`: the “viability, % of control” value is 123%.

As to `NCCS(=O)(=O)O`, the “viability, % of control” value is 99.1%.

Take `O=C1c2c(O)ccc(O)c2C(=O)c2c(NCCNCCO)ccc(NCCNCCO)c21`: the Potency is 0.833 µM (active).

On to `O=C(C1CCCCC1)N1CC(=O)N2CCc3ccccc3C2C1` (stereo not drawn), for which the “viability, % of control” value was 85.2%.

On to `Cc1cc(C(C)(C)C)cc(C)c1CC1=NCCN1`, for which the “viability, % of control” value was 105%.

As for `NC(=O)OCC(COC(N)=O)c1ccccc1`, the “viability, % of control” value was 106%.

As to `CC(C)C(=O)Nc1ccc([N+](=O)[O-])c(C(F)(F)F)c1`, the Potency was 1.48 µM (active).

Take `CC1(C)O[C@H]2CC(=O)OC[C@]23[C@H]2CC[C@@]4(C)[C@H](c5ccoc5)OC(=O)[C@H]5O[C@]54[C@]2(C)C(=O)C[C@@H]13`: the “viability, % of control” value is 116%.

As to `CCC1(c2ccccc2)C(=O)NCNC1=O`, the “viability, % of control” value is 105%.

Regarding `CCOC(=O)Nc1ccc(NCc2ccc(F)cc2)nc1N`, the “viability, % of control” value is 109%.
